# Source: PubChem BioAssay AID493185 (National Center for Advancing Translational Sciences (NCATS), 2011)
# Activity calls are given as the source filed them. Where a call stands in place of a potency, no number is given. The call rests on the fitted dose curve; in most records, active means well fitted activation curve with a large enough effect; inconclusive means small, poorly fitted or top-dose-only effect; inactive means no such curve, though single readings can be large or run the other way.
# Assay: Counterscreen for Identifying a Potential Treatment of Ataxia-Telangiectasia: Hit Validation
# Settings: cell-free AlphaLISA/AlphaScreen artifact counterscreen, PBS only, no cells; series mostly up to 76.9 µM
# Description: NIH Chemical Genomics Center [NCGC]
# NIH Molecular Libraries Probe Centers Network [MLPCN]
# Assay Submitter (PI): Wei Zheng and Yosef Shiloh
# Ataxia-telangiectasia (A-T) is a devastating and progressive disease for which, there is no cure. Although A-T is a multisystem disease, it is stereotyped characterized by its neurological symptoms such as truncal ataxia, due to cerebellar cortical degeneration of the Purkinje and granule cells. Other symptoms of A-T are telangiectasias (dilated blood vessels), primary immunodeficiency, marked sensitivity to ionizing radiation (IR), chromosomal instability and predisposition to cancer.
# The underlying genetic cause of A-T is null mutations in the ATM (A-T mutated) gene. ATM is a nuclear serine/threonine kinase that functions as a master regulator of the cellular responses to double strand breaks (DSBs) in the DNA. Upon activation by DSBs, ATM phosphorylates a plethora of downstream targets, including KAP-1 on […]. KAP-1 phosphorylation occurs shortly in response to DSBs and mediates global chromatin relaxation, which facilitates DSB repair. To screen for small molecules that will compensate for the loss of ATM in cells derived from A-T patients, we monitored KAP-1 phosphorylation as a readout for ATM-like activity using an AlphaLISA assay.
# 3. Library compounds, 23 nl, 76.7 - 0.61uM dilution series final concentration
# 4. Incubation, 60 min, 37C, 5% CO2, 95% humidity
# 6. Incubation, 30 min, 37C, 5% CO2, 95% humidity
# 7. Reagent, 1 ul, Premixed detection reagents and lysis buffer
# 8. Reagent, 1 ul, 0.6% Antifoam A
# 9. Incubation, 6 hr, 25C, 95% humidity
# 10. Readout, EnVision, EnVision plate reader. AlphaScreen 1536-well protocol
# PBS was dispensed into medium-binding white solid-bottom tissue culture treated Kalypsys plates with a Multidrop dispenser. Detection reagent and lysis buffer was 3.75nM Rab-a-pKAP1 antibody bound to 75 ng/ul AlphaScreen SA donor bead, 3.75 nM Biot-M-a-KAP1 antibody bound to AlphaLISA protein A acceptor bead, 0.5x protease inhibitor cocktail and 0.25x PerkinElmer lysis buffer. EnVision protocol for 1536-well AlphaScreen read (30ms excitation, 100ms read), about 10 min/plate. This assay is similar to the primary screen but is without cells. It aims to identify artifacts of the assay platform and unspecific hits.
# Potency means the concentration at half of the fitted maximal effect.
row,Structure (SMILES),Potency
1,CCN1C/C(=C/c2sccc2C)c2nc3ccccc3c(C(=O)O)c2C1,inactive
2,CC1CC(C)CN(S(=O)(=O)c2ccc(C(=O)NCCCn3ccnc3)cc2)C1 (stereo not given),inactive
3,CC1CC(C)CN(C(=O)COC(=O)c2c[nH]c3ccccc23)C1 (stereo not given),inactive
4,CC1=NOC2(C1)N(C)c1ccccc1C2(C)C (stereo not given),inactive
5,Cn1cnc([N+](=O)[O-])c1SCCO,inactive
6,Fc1ccc(C2N(c3ccccc3)C(=S)N3CCCN23)cc1 (stereo not given),inactive
7,COc1ccc(NC(=O)C2CC2)cc1OC1CCCC1,inactive
8,COc1ccccc1[C@H]1C(c2cccc(Cl)c2)=NN(c2ccccc2)[C@@H]1CO,29.2 µM (active)
9,OC1(CC#CCN2CCCCC2)c2ccccc2-c2ccccc21,inactive
10,Cc1ccc(C)c(-c2csc(Nc3ncccn3)n2)c1,inactive
11,Oc1ccc(-c2nccc(-c3ccc(F)cc3)n2)cc1,inactive
12,O=C(Nc1cccc([N+](=O)[O-])c1)N1CCCc2ccccc21,inactive
13,O=C(Nc1cc(S(=O)(=O)N2CCOCC2)ccc1Cl)c1cc(=O)c2ccccc2o1,inactive
14,Cc1ccc(OC(=O)c2cc(C)nn2C(C)(C)C)cc1,inactive
15,CCOC(=O)C1=C(C)N(c2ccc(OC)cc2)C(=O)/C1=C\c1ccc(O)c(OCC)c1,inactive
16,CC(C)c1ccc(C(C(=O)NC2CCCCC2)N(C(=O)c2ccccn2)c2cccnc2)cc1 (stereo not given),inactive
17,O=C(N/N=C/c1cccc2ccccc12)c1cccnc1,inactive
18,CCOc1ccccc1CNC(=O)Cn1c(=O)oc2ccccc21,inactive
19,c1ccc(CSc2nnc(-c3ccco3)n2Cc2ccco2)cc1,inactive
20,O=C1C(Cl)=C(Nc2ccc3cn[nH]c3c2)C(=O)c2ccccc21,inactive

row,Structure (SMILES),Potency
1,COc1ccc(CCn2c(S)nc3ccccc3c2=O)cc1,inactive
2,CCN(CC)c1ccc2c(Cl)c(Br)c(=O)oc2c1,inactive
3,Cc1ccc(C2(C)NC(=O)N(CC(=O)Nc3ccccc3N3CCCC3)C2=O)cc1 (stereo not given),inactive
4,CNC(=S)N(CCc1c(C)[nH]c2ccc(Cl)cc12)Cc1cccnc1,inactive
5,Cc1ccc(C(=O)Nc2sc3c(c2C(=O)O)CCCCC3)o1,inactive
6,COc1ccc(OC)c(C2CC(c3ccccc3)=NN2C(=S)Nc2ccccc2)c1 (stereo not given),inactive
7,Cc1cccc(NC(=O)/C(C#N)=C/c2ccc(F)cc2)n1,inactive
8,CN(C)C(=O)CN(C)S(=O)(=O)c1ccc(Cl)cc1,inactive
9,COCCCNC(=O)c1c[nH]c2ccc(S(=O)(=O)N(C)c3ccccc3C)cc2c1=O,inactive
10,CCOC(=O)N1CCC(NC(=O)C2CCN(S(=O)(=O)c3cccc4cccnc34)CC2)CC1,inactive
11,COc1ccc(Oc2ncnc3c2oc2ccc(Br)cc23)cc1,inactive
12,CCCCn1c2c(c(=N)c3ccccc31)CCC2,inactive
13,Clc1cccc(Cl)c1CSc1nnc(-c2ccncc2)s1,inactive
14,CC(=O)NNC(=O)CN1C(=O)/C(=C/c2ccccc2)SC1=S,inactive
15,COc1ccccc1OC(=O)Nc1ccc(Cl)cc1,6.54 µM (active)
16,N#C/C(=C/c1ccc(F)cc1)C(N)=S,inactive
17,C=CCN1C(=O)/C(=C/C(=O)OC)S/C1=N\NC(=O)c1ccccc1,inactive
18,CCC(C)NC(=O)c1cn(CCOC)c(=O)c2c1c1ccccc1n2C (stereo not given),inactive
19,O=C(C[n+]1ccc2c(c1)nnn2-c1ccccc1)c1ccc(Cl)cc1,inactive
20,CCC[C@H]1CCCC/C=C\CCCC(=O)OCCN1C(=O)OC(C)(C)C,inactive
